In PubChem BioAssay (NCI) one finds growth data, which are given here for 15 molecules.

The panel holds about 83,000 compounds, 20% with a hit somewhere; the sample as a whole holds those more often.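 Results are percent growth after 48 hours of single-concentration exposure. 100 means growth as in untreated cells, lower positive values show inhibition; negative values down to -100 show cell death.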 Unmarked numbers belong to inactive results. Activity calls are given as the source filed them. Rule for the calls: active = growth percent below 10; inactive = the rest.

Test systems include T-47D breast; BT-549 breast; MDA-MB-435 melanoma; SW-620 colon; MCF7 breast; HCT-116 colon; HCC-2998 colon; KM12 colon.
Common to all, as to assay: NCI-60 one-dose screen, 48 h (100 = growth as untreated, 0 = no growth, -100 = all killed)
What all share (details): 10 µM unless noted

Regarding `c1ccc(N2N=C(c3cccc(Nc4ccncc4)c3)CC2c2ccc3c(c2)OCO3)cc1` (stereo not given), the growth was 48.5% in the experiment with T-47D breast; 80% in the experiment with BT-549 breast; -73.2% (active) with MDA-MB-435 melanoma; -53.6% (active) in the experiment with SW-620 colon; 2.01% (active) in the experiment with MCF7 breast; 63.3% in the experiment with HCT-116 colon. The values for the growth in the experiment on HCC-2998 colon and in the experiment on KM12 colon were 0.363% (active) and 8.25% (active), respectively.

`COc1ccc(/C=C/c2n[nH]c3ccc(N4CCOC4=O)cc23)cc1`: the growth was 17.6% in the experiment on T-47D breast; 16.1% in the experiment with BT-549 breast; 44.4% in the experiment on MDA-MB-435 melanoma; 1.51% (active) in the experiment with SW-620 colon; 2.37% (active) with MCF7 breast; 8.08% (active) in the experiment with HCT-116 colon. Moreover, the growth is 31.5% with HCC-2998 colon and 8.51% (active) with KM12 colon.

Consider `CC(=O)OC1CCC2(C)C(CCC3C4CC=C(C(C)=O)C4(C)OC(=O)CC32)C1` (stereo not given), for which the growth in the experiment with T-47D breast is 17.4%; in the experiment on BT-549 breast, 28.8%; in the experiment with MDA-MB-435 melanoma, 20.4%; in the experiment with SW-620 colon, -48.7% (active); with MCF7 breast, 11.2%; in the experiment on HCT-116 colon, -98.9% (active). Besides, the growth was 73.8% in the experiment on HCC-2998 colon and 81.6% with KM12 colon.

Consider `C=CCn1c(SCC(=O)Nc2ccc(C(=O)/C=C/c3cc(OC)c(OC)c(OC)c3)cc2)nnc1-c1cc(-c2ccc(S(C)(=O)=O)cc2)nc2ccccc12`, for which the growth with T-47D breast was 85.6%; with BT-549 breast it was 79.4%; in the experiment with MDA-MB-435 melanoma, 88.6%; in the experiment on SW-620 colon it was 77%; with MCF7 breast it was 50.6%; in the experiment on HCT-116 colon, 27.4%. Also, the growth in the experiment with HCC-2998 colon is 111%; in the experiment with KM12 colon, 75.2%.

`COc1cc2ncnc(Nc3ccc(C(=O)/C=C/c4ccc(C(F)(F)F)cc4F)cc3)c2cc1OC`: the growth in the experiment with T-47D breast is 131%; in the experiment on BT-549 breast it was 93.6%; with MDA-MB-435 melanoma it was 84.2%; in the experiment on SW-620 colon it was 110%; in the experiment with MCF7 breast, 64.6%; in the experiment with HCT-116 colon, -62.7% (active). For the same molecule, the growth was 109% in the experiment with HCC-2998 colon and 83.4% in the experiment on KM12 colon.

`C#CCNC(=O)[C@H](Cc1ccccc1)NC(=O)[C@]12CC[C@@H](C(=C)C)[C@@H]1[C@H]1CC[C@@H]3[C@@]4(C)Cc5c([nH]c6ccccc56)C(C)(C)[C@@H]4CC[C@@]3(C)[C@]1(C)CC2`: the growth with T-47D breast is 75.3%; in the experiment with BT-549 breast, 105%; in the experiment on MDA-MB-435 melanoma it was 105%; in the experiment on SW-620 colon it was 111%; in the experiment with MCF7 breast it was 85.3%; in the experiment on HCT-116 colon, 85.9%. The growth was 109% in the experiment on HCC-2998 colon and 103% in the experiment with KM12 colon.

Regarding `COc1ccc(/C=C(/c2ccccc2)[N+](=O)[O-])cc1`, the growth was -64.5% (active) in the experiment on T-47D breast; -18.7% (active) with BT-549 breast; -35.6% (active) in the experiment with MDA-MB-435 melanoma; -57.6% (active) with SW-620 colon; -31.3% (active) with MCF7 breast; -71.6% (active) with HCT-116 colon. The results for the growth with HCC-2998 colon and in the experiment with KM12 colon were -80.7% (active) and -36.2% (active), respectively.

For `COc1ccc(Cn2nc(-c3cc(OC)c(OC)c(OC)c3)c3c2CCc2cnoc2-3)cc1OC`, the growth is 65.8% with T-47D breast; 61.1% with BT-549 breast; -7.19% (active) in the experiment with MDA-MB-435 melanoma; 48% in the experiment with SW-620 colon; 29.8% in the experiment with MCF7 breast; 46.6% in the experiment on HCT-116 colon. Also, the growth in the experiment on HCC-2998 colon is 70.5%; in the experiment with KM12 colon, 54%.

As for `COc1ccc(C(=O)/C=C/c2cn(Cc3ccc(Cl)cc3)c3ccccc23)cc1`, the growth in the experiment on T-47D breast was 48.2%; in the experiment with BT-549 breast, 86.9%; in the experiment on MDA-MB-435 melanoma, -20.5% (active); with SW-620 colon, 28%; with MCF7 breast, 52.6%; in the experiment with HCT-116 colon, -77.5% (active). Besides, the growth is 59.7% in the experiment with HCC-2998 colon and 32.2% in the experiment on KM12 colon.

In the case of `O=C1c2ccccc2C(=O)c2c(NCCN=Cc3ccccc3O)cccc21`, the growth in the experiment on T-47D breast was 63.6%; in the experiment with BT-549 breast, 73.4%; in the experiment on MDA-MB-435 melanoma, 71.5%; in the experiment with SW-620 colon, 35.4%; in the experiment on MCF7 breast, 32.4%; in the experiment on HCT-116 colon, 15.4%. In addition, the growth in the experiment on HCC-2998 colon was 30.9%; in the experiment with KM12 colon, 48.7%.

Turning to `c1ccc(Cn2nc3c(c2-c2ccccc2)-c2oncc2CC3)cc1`, the growth with T-47D breast was 80.9%; in the experiment on BT-549 breast it was 88%; with MDA-MB-435 melanoma, 89.2%; in the experiment with SW-620 colon, 106%; in the experiment with MCF7 breast it was 82.5%; in the experiment on HCT-116 colon, 94.2%. The growth in the experiment with HCC-2998 colon is 97.8%; in the experiment with KM12 colon it was 99.6%.

As to `COc1cccc(NC(=O)c2cccc(-c3cc(=O)c4c(OC)c(OC)c(OC)cc4o3)c2)c1`, the growth with T-47D breast was 44.4%; in the experiment with BT-549 breast, 54.2%; with MDA-MB-435 melanoma, 81.2%; in the experiment on SW-620 colon, 89.6%; in the experiment with MCF7 breast, 87.7%; in the experiment with HCT-116 colon, 60.7%. The growth is 87.8% in the experiment with HCC-2998 colon and 53.7% with KM12 colon.

Regarding `Fc1ccc(-n2cc(COc3ncnc4sc5c(c34)CCCC5)nn2)cc1Cl`, the growth is 95.1% in the experiment with T-47D breast; 103% in the experiment with BT-549 breast; 99% in the experiment on MDA-MB-435 melanoma; 101% with SW-620 colon; 95% in the experiment on MCF7 breast; 101% with HCT-116 colon. For the same molecule, the results for the growth with HCC-2998 colon and in the experiment on KM12 colon were 114% and 105%, respectively.

For `c1ccc(CCSc2ncnc3nc[nH]c23)cc1`, the growth is 74.2% with T-47D breast; 117% with BT-549 breast; 79.5% with MDA-MB-435 melanoma; 94.1% with SW-620 colon; 88.3% in the experiment with MCF7 breast; 88.1% with HCT-116 colon. In addition, the growth was 97.1% in the experiment on HCC-2998 colon and 93.6% with KM12 colon.

On to `CCOC(=O)Oc1c(OC)cc(C(=O)O[C@@H]2C[C@@H]3CN4CCc5c([nH]c6cc(OC)ccc56)[C@H]4C[C@@H]3[C@H](C(=O)OC)[C@H]2OC)cc1OC`, for which the growth with T-47D breast was 38.6%; with BT-549 breast, 77.5%; in the experiment on MDA-MB-435 melanoma it was 70.9%; with SW-620 colon, 48.4%; in the experiment on MCF7 breast it was 83.8%; in the experiment with HCT-116 colon it was 1.57% (active). Besides, the growth with HCC-2998 colon was 68.7%; in the experiment with KM12 colon it was 39.8%.
